SMN2 splice up: enhancers of SMN2 splice variant expression. HEK293 SMN2-luciferase splicing reporter, luminescence, 30-36 h. Potency, µM (titrated, usually from 46.1 µM), hits mostly activators. 210,000 tested, 2.8% active; also: nearly all actives have a fitted effect of over 55% in size
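qHTS luciferase splicing reporter: luminescence rises when SMN2 exon 7 is included in transfected HEK293 cells. Compound exposure lasted 30-36 h at 37C, with 4.5 mM final sodium butyrate as control, followed by a ONE-Glo read.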
FLuc modulator: firefly luciferase modulation, counter-screen for miR-21 project; purified FLuc, Km substrates, luminescence inhibition; Potency, µM (highest dose often 57.5 µM), usual class: inhibitors; 360,000 tested, 6.9% active; AID 588342; also: nearly all actives have a fitted effect of over 55% in size
Target sequence (P08659 whole entry, looked up): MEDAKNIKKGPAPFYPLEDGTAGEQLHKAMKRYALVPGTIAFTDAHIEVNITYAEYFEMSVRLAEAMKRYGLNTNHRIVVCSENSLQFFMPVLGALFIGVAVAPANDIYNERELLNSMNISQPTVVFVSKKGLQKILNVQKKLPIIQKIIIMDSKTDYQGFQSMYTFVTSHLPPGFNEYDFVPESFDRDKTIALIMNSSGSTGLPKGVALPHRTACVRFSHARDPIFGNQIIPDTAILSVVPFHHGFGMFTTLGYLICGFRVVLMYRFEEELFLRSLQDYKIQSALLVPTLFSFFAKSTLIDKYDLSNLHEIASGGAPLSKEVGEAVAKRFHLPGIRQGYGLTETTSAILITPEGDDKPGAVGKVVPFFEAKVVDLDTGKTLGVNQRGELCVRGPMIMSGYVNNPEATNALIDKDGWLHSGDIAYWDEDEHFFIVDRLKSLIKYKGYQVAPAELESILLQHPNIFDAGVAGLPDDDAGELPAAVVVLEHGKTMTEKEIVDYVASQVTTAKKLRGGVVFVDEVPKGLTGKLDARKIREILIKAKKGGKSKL
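Purified P. pyralis luciferase (10nM final) with 10uM D-luciferin and 10uM ATP (Km levels) in 50mM Tris acetate pH 7.5, 10mM Mg acetate, 0.01% Tween-20, 0.05% BSA; qHTS 6-point titration, ~60 µM downward; luminescence read.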
p53 reactivation: restores transcriptional activity of mutant p53; H1299 p53-A138V BP100-luciferase reporter, luminescence, 24 h; Potency, µM (highest dose often 92.2 µM), hits mostly activators; 320,000 tested, 0.063% active; AID 504706; also: nearly all actives have a fitted effect of over 45% in size
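H1299 (p53-null), stable ts p53-A138V + BP100-Luc; 1000 cells/well, Opti-MEM/10% FBS; cpd 4 pt, 1:5; 24 h, 37 deg C, 5% CO2; detection reagent 10 min RT; luminescence.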
ELG1 genotoxic: inducers of genotoxicity in HEK293T ELG1-luciferase cells | HEK293T ELG1-luciferase reporter, luminescence, 16 h | Potency, µM (doses to about 46 µM), usual class: activators | 330,000 tested, 1.3% active | AID 504466; also: nearly all actives have a fitted effect of over 60% in size
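Step 1: seed 2,000 HEK293T ELG1-luciferase cells per well. Step 2: add compound or DMSO, incubate 16 hr at 37 °C. Step 3: ONE-Glo, 30 min at room temperature, read luminescence.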
NPC1 promoter act: activates the NPC1 promoter; Huh7 NPC1 promoter luciferase reporter, 24 h; Potency, µM (series often up to 9.22 µM), usual class: activators; 320,000 tested, 2.4% active; also: nearly all actives have a fitted effect of over 60% in size
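Cells: Huh7 expressing luciferase under the NPC1 promoter, 1500/well. Seeded 2 h, compound added, incubated 24 h at 37 °C. Luciferase reagent, 10 min ambient, then luminescence.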
Rab9 promoter act: Rab9 promoter activation. Huh7 Rab9 promoter-luciferase reporter, luminescence, 24 h. Potency, µM (highest dose often 9.22 µM), hits mostly activators. 320,000 tested, 2.8% active; also: nearly all actives have a fitted effect of over 60% in size
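Stable Rab9-luc Huh7, 1500 cells/well, 2 h settle; cmpd in DMSO, 24 h, 37 °C/5% CO2; luciferase reagent 10 min RT; luminescence.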
Each line names hits and unclear results; the compound was inactive in the other large screens. Hits are enriched below; roughly 7.4% of the tested compounds scored in any of these assays. Calls follow the shape of the dose curve; as a rule, active = well fitted curve in the direction sought with a large enough effect; inconclusive = small, poorly fitted or top-dose-only effect, or another doubt; inactive = no such curve, though single readings can be large; an effect the other way counts as inactive or inconclusive.

CN(C)N(C(=O)c1cc(-c2cccs2)nn1-c1ccccc1)C1CCS(=O)(=O)C1 (stereo not given)	none (no result: SMN2 splice up)
Cc1cc2c(NC(=O)Nc3ccc(C(C)(C)C)cc3)cccc2nn1	FLuc modulator 12µM (no result: SMN2 splice up)
COc1ccc2c(c1)CCC/C2=N/OC(=O)c1ccccc1OC	FLuc modulator 13µM
Cc1ccc2c(C)c(C(=O)N(Cc3ccc(Cl)cc3)C3CCS(=O)(=O)C3)oc2c1 (stereo not given)	none (no result: p53 reactivation, ELG1 genotoxic, NPC1 promoter act, Rab9 promoter act)
O=C(N/N=C/c1cccnc1)c1ccccc1OCc1cccc(Br)c1	none
CCOc1ccc(C(=O)NC(C)CCc2ccccc2)cc1 (stereo not given)	none (no result: SMN2 splice up, p53 reactivation)
Cc1cc(N2CCN(C(=O)c3ccco3)CC2)n2ncnc2n1	none
CCOC(=O)c1oc2ccc(S(=O)(=O)n3nc(-c4ccc(Br)cc4)cc3N)cc2c1C	none (no result: p53 reactivation, ELG1 genotoxic, NPC1 promoter act, Rab9 promoter act)
O=C(Nc1cccnc1)c1cc2c(s1)-c1ccccc1OC2	FLuc modulator inconclusive (no result: SMN2 splice up)
Cc1ccc(S(=O)(=O)N(C)CC(=O)Nc2ccc(C)cn2)cc1	Rab9 promoter act inconclusive (no result: SMN2 splice up)
COC(=O)Nc1nc2ccc(Br)cc2s1	ELG1 genotoxic inconclusive, Rab9 promoter act 1.41µM
COc1ccc(-c2cc(C(=O)Nc3ccccc3F)on2)cc1	SMN2 splice up inconclusive, ELG1 genotoxic inconclusive, Rab9 promoter act 3.16µM
O=C1C2C3C=CC(C4CC34)C2C(=O)N1/N=C/c1ccc(-c2ccc(Cl)cc2[N+](=O)[O-])o1 (stereo not given)	none
COc1ccc(-n2ccnc(NCc3cccs3)c2=O)cc1OC	none (no result: SMN2 splice up, p53 reactivation, ELG1 genotoxic, NPC1 promoter act, Rab9 promoter act)
CCN=C1NN=C(c2ccc(C)cc2)CS1	SMN2 splice up inconclusive, FLuc modulator 1.07µM, p53 reactivation inconclusive, ELG1 genotoxic inconclusive, NPC1 promoter act inconclusive, Rab9 promoter act inconclusive
CC(=O)c1sc(N/N=C2\CC3CC2C(C)C3(C)C)nc1C (stereo not given)	FLuc modulator 13µM, ELG1 genotoxic inconclusive, NPC1 promoter act inconclusive, Rab9 promoter act inconclusive (no result: SMN2 splice up)
CCOc1ccccc1NC(=O)C(c1ccccc1)N1Cc2ccccc2C1=O (stereo not given)	none (no result: SMN2 splice up, p53 reactivation, ELG1 genotoxic, NPC1 promoter act, Rab9 promoter act)
CSCc1nc2scc(-c3ccccc3)c2c(=O)[nH]1	none
Nc1nc(-c2cc(-c3ccccc3)no2)cs1	FLuc modulator 3µM, p53 reactivation inconclusive, ELG1 genotoxic 2.1µM, NPC1 promoter act 1µM, Rab9 promoter act 1µM (no result: SMN2 splice up)
O=C(NNC(=O)c1ccccc1Cl)c1cccnc1	none (no result: SMN2 splice up)
Cc1nc(-c2coc3cc(OCC(=O)O)ccc3c2=O)cs1	FLuc modulator 1.9µM
Cc1cc(N2CCOCC2)n2ncc(-c3ccccc3)c2n1	SMN2 splice up 2.2µM, FLuc modulator 0.34µM, ELG1 genotoxic 0.18µM, NPC1 promoter act 0.56µM, Rab9 promoter act 0.71µM
CCc1cc2cc(C(=O)N3CCN(Cc4ccccc4)CC3)sc2s1	FLuc modulator 17µM (no result: p53 reactivation, ELG1 genotoxic, NPC1 promoter act, Rab9 promoter act)
CCN(CC)c1ccc(/C=N/N2CCOCC2)c(O)c1	SMN2 splice up 8.9µM, FLuc modulator 13µM, p53 reactivation inconclusive, ELG1 genotoxic inconclusive, NPC1 promoter act inconclusive, Rab9 promoter act 3.5µM
CC(Oc1ccc(Cl)cc1Cl)c1nc(-c2ccc(NC(=O)c3ccco3)cc2)no1 (stereo not given)	FLuc modulator 15µM, ELG1 genotoxic inconclusive, Rab9 promoter act inconclusive
O=C1c2ccccc2-c2nnc(-c3ccccc3)cc21	SMN2 splice up inconclusive, FLuc modulator 0.48µM, NPC1 promoter act 1.3µM, Rab9 promoter act 0.56µM
O=C(NCc1ccco1)c1ccc(Cn2c(SCc3ccccc3)nc3cccnc32)cc1	FLuc modulator 6.7µM (no result: SMN2 splice up, p53 reactivation, ELG1 genotoxic, NPC1 promoter act, Rab9 promoter act)
COc1ccc(C(=O)Nc2cccc(NC(=O)c3ccc(OC)c(OC)c3)n2)cc1OC	FLuc modulator 8.5µM (no result: SMN2 splice up)
OC1(c2ccc(Cl)cc2)CCN(Cc2nc(-c3cnccn3)no2)CC1	none (no result: SMN2 splice up)
Cc1ccc(Cc2cn3cc(-c4ccc(F)cc4)nc3s2)cc1	SMN2 splice up inconclusive, FLuc modulator 0.757µM (no result: p53 reactivation, ELG1 genotoxic, NPC1 promoter act, Rab9 promoter act)

From PubChem
